The values that follow come from ChEMBL document CHEMBL1961873, “Compounds: GSK PKIS; Assays: Nanosyn kinase panel” (2012).

Test [1] concerns the target Tyrosine-protein kinase Fer (Homo sapiens) (UniProt P16591). As to conditions: at 1 µM.
Test [2] concerns the target Tyrosine-protein kinase Fes/Fps (Homo sapiens) (UniProt P07332). The conditions noted are these: at 0.1 µM.
Test [3] has the same target. As to conditions: at 1 µM.
The target in test [4] is Fibroblast growth factor receptor 1 (Homo sapiens) (UniProt P11362). The conditions noted are these: at 0.1 µM.
Sequence of Fibroblast growth factor receptor 1 (Homo sapiens) (P11362 22-822 limits assumed): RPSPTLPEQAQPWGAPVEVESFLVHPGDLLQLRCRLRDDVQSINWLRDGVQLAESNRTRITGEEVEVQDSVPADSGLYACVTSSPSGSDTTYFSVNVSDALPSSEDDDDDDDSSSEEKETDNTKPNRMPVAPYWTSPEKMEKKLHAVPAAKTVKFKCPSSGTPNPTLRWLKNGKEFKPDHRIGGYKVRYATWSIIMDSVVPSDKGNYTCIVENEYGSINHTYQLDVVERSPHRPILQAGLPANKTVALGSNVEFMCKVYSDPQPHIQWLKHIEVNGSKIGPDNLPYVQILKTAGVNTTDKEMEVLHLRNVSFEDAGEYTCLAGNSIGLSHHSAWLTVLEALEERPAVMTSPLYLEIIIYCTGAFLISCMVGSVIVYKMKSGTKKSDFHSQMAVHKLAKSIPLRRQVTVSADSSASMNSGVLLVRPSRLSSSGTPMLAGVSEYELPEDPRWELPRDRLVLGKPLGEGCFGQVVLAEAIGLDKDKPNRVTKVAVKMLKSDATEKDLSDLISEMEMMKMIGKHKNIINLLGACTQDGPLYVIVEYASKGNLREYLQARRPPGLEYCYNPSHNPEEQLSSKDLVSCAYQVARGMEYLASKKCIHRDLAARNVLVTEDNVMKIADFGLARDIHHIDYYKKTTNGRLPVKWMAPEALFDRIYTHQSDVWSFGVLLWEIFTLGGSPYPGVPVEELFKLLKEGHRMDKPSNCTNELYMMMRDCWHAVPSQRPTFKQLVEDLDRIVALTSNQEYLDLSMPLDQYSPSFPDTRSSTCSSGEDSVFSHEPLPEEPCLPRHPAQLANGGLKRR
The target is the same in test [5]. The conditions noted are these: at 1 µM.
The target in test [6] is Fibroblast growth factor receptor 2 (Homo sapiens) (UniProt P21802). The conditions noted are these: at 0.1 µM.
Test [7] shares this target. As to conditions: at 1 µM.
For test [8], the target named is Fibroblast growth factor receptor 3 (Homo sapiens) (UniProt P22607). The conditions noted are these: at 0.1 µM.
Sequence of Fibroblast growth factor receptor 3 (Homo sapiens) (P22607 23-806 limits assumed): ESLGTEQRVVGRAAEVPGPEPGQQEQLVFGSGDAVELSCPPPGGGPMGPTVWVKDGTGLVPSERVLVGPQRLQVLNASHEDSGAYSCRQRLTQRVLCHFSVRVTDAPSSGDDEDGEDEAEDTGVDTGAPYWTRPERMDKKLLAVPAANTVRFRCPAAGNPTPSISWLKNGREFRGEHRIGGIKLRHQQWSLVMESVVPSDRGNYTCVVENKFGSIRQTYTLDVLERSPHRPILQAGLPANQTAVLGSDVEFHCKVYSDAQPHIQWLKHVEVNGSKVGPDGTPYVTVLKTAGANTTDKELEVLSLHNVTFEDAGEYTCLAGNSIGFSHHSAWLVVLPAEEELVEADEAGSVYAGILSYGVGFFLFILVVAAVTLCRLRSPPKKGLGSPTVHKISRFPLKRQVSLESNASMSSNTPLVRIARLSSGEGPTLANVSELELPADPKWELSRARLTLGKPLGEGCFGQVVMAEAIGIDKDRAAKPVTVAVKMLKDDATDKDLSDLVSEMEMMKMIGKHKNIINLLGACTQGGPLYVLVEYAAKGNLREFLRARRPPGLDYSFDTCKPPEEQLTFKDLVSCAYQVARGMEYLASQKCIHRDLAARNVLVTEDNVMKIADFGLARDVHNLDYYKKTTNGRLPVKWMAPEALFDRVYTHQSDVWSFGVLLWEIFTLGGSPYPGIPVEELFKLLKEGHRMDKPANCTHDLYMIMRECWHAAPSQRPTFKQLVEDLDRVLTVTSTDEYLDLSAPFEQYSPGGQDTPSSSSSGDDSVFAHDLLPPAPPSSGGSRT
Test [9] has the same target. The conditions noted are these: at 1 µM.
Test [10] has as its target Fibroblast growth factor receptor 4 (Homo sapiens) (UniProt P22455). As to conditions: at 0.1 µM.
Test [11] shares this target. The conditions noted are these: at 1 µM.
For test [12], the target named is Tyrosine-protein kinase Fgr (Homo sapiens) (UniProt P09769). The conditions noted are these: at 0.1 µM.
Sequence of Tyrosine-protein kinase Fgr (Homo sapiens) (P09769 2-529 limits assumed): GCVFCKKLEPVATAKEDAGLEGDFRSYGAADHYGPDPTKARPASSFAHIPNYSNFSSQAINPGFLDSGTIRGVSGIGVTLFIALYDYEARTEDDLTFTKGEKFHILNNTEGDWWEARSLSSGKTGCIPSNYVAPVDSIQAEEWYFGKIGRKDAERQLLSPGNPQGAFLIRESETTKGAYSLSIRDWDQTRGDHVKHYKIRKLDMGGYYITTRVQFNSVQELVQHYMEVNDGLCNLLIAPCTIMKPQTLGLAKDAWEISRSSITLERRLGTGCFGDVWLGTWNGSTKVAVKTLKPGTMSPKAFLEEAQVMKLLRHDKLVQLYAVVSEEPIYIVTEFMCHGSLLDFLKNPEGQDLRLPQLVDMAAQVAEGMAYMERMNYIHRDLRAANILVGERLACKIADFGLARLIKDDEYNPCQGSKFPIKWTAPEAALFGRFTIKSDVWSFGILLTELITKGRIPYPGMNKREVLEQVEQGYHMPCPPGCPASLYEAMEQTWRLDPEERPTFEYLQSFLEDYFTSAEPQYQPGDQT
For test [13] the target is unchanged. The conditions noted are these: at 1 µM.
For test [14], the target named is Vascular endothelial growth factor receptor 1 (Homo sapiens) (UniProt P17948). The conditions noted are these: at 0.1 µM.
For test [15] the target is unchanged. The conditions noted are these: at 1 µM.
In test [16] the target is Receptor-type tyrosine-protein kinase FLT3 (Homo sapiens) (UniProt P36888). As to conditions: at 0.1 µM.
The target is the same in test [17]. As to conditions: at 1 µM.
Test [18] relates to T1, Receptor-type tyrosine-protein kinase FLT3 (Homo sapiens), P36888 [D835Y].
T1 sequence (whole entry): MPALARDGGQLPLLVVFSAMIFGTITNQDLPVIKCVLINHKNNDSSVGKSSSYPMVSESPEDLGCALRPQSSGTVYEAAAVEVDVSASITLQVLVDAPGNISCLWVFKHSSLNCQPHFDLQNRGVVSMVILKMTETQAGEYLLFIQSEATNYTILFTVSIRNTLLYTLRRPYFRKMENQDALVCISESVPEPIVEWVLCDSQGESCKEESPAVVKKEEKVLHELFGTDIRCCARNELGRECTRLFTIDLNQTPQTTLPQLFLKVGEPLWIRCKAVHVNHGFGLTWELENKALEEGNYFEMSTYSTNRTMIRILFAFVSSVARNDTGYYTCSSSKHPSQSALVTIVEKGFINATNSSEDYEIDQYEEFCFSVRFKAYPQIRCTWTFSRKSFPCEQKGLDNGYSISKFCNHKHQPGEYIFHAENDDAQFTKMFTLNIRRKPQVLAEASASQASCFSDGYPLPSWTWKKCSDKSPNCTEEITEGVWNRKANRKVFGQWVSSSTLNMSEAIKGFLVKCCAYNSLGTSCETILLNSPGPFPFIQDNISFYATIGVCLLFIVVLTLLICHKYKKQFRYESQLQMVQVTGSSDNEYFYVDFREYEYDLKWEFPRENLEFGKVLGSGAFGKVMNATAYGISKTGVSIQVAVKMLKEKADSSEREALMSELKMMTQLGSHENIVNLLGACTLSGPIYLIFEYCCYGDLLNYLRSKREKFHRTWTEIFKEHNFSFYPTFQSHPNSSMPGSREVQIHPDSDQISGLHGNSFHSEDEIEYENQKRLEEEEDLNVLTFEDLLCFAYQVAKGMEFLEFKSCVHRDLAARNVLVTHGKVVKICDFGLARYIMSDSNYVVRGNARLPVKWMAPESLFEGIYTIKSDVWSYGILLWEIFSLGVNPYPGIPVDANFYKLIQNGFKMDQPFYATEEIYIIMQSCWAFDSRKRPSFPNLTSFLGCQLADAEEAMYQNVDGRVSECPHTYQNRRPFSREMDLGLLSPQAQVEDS
The conditions noted are these: at 0.1 µM.

The target in test [19] is Non-receptor tyrosine-protein kinase TYK2 (Homo sapiens) (UniProt P29597). As to conditions: at 1 µM.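 Note: values are mean percent inhibition of TYK2 kinase.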
Sequence of Non-receptor tyrosine-protein kinase TYK2 (Homo sapiens) (P29597 whole entry): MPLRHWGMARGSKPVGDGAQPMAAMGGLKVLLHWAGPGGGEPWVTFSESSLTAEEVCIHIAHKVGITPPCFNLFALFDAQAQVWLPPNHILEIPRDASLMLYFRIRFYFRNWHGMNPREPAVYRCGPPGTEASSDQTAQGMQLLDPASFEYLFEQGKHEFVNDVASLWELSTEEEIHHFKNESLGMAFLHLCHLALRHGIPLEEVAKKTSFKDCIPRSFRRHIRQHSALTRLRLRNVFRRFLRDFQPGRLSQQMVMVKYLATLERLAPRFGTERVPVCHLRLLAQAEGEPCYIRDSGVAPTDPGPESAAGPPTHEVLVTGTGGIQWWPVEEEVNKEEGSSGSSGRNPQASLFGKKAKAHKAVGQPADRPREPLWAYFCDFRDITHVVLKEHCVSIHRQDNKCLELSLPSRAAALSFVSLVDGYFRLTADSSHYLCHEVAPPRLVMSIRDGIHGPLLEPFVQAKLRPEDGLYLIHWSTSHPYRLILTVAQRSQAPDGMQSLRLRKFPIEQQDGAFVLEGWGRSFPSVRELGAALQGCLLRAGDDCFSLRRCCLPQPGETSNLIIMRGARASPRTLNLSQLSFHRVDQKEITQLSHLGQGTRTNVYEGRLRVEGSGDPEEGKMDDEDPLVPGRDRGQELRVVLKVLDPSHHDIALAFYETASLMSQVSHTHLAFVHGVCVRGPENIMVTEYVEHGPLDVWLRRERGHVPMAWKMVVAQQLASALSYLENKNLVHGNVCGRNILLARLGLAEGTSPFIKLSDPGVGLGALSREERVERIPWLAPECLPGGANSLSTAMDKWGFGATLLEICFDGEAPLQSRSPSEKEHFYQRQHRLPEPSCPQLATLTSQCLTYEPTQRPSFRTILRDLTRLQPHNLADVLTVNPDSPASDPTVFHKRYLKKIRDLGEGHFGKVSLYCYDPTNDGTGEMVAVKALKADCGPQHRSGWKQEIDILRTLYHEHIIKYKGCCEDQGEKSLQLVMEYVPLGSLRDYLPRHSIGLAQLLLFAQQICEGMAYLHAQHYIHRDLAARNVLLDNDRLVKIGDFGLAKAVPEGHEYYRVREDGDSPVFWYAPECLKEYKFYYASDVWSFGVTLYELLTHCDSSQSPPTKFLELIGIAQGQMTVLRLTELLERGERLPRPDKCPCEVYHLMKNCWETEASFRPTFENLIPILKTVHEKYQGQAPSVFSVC
For test [20], the target named is T2, Tyrosine-protein kinase receptor TYRO3 (Homo sapiens) (UniProt Q06418).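 Note: reported percentages are averaged inhibition values of TYRO3 kinase activity.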
T2 sequence (whole entry): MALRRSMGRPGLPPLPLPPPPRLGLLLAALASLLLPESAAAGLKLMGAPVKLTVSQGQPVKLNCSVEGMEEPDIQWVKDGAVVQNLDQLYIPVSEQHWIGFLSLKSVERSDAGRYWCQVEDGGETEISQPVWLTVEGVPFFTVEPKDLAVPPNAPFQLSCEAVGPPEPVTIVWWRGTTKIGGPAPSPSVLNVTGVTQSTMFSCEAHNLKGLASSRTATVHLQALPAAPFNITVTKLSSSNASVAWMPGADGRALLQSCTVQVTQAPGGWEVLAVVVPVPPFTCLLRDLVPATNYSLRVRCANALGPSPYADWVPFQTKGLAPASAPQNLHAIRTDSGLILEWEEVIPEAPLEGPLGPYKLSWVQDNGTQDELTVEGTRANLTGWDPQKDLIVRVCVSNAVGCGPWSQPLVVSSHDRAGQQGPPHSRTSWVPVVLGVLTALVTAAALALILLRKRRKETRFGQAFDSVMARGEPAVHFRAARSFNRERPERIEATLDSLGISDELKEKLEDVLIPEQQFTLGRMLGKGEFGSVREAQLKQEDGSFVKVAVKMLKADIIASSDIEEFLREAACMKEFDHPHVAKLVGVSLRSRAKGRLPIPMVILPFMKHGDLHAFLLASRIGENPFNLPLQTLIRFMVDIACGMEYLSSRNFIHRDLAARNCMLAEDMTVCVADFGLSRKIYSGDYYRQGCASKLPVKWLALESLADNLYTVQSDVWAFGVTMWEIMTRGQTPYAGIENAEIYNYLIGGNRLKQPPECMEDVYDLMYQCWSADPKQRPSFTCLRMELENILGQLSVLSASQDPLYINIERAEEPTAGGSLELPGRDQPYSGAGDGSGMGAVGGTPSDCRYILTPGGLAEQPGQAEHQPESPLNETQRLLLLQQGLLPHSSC
As to conditions: at 0.1 µM.

Sequence of Tyrosine-protein kinase Fer (Homo sapiens) (P16591 whole entry, looked up): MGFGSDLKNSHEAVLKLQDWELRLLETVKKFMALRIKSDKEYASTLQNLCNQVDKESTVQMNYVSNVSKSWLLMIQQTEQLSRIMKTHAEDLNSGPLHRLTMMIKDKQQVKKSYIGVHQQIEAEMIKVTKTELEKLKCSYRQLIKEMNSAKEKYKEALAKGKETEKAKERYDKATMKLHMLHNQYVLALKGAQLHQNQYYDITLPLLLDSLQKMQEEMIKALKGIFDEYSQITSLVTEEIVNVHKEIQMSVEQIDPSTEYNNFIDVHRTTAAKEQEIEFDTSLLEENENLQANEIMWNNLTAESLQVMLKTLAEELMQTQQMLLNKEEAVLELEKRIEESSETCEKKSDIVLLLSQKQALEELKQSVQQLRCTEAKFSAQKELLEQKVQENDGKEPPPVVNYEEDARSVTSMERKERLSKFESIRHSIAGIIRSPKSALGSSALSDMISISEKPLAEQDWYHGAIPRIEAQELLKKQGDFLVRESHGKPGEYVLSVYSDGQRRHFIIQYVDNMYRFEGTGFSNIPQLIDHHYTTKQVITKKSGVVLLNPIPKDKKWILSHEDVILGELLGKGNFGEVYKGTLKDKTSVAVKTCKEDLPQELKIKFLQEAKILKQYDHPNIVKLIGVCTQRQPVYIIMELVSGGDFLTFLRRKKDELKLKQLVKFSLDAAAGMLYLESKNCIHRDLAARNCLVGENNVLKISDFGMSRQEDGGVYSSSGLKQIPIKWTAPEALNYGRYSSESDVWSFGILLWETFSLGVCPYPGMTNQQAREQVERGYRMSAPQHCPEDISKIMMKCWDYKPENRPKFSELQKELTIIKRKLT
Sequence of Fibroblast growth factor receptor 4 (Homo sapiens) (P22455 22-802 limits assumed): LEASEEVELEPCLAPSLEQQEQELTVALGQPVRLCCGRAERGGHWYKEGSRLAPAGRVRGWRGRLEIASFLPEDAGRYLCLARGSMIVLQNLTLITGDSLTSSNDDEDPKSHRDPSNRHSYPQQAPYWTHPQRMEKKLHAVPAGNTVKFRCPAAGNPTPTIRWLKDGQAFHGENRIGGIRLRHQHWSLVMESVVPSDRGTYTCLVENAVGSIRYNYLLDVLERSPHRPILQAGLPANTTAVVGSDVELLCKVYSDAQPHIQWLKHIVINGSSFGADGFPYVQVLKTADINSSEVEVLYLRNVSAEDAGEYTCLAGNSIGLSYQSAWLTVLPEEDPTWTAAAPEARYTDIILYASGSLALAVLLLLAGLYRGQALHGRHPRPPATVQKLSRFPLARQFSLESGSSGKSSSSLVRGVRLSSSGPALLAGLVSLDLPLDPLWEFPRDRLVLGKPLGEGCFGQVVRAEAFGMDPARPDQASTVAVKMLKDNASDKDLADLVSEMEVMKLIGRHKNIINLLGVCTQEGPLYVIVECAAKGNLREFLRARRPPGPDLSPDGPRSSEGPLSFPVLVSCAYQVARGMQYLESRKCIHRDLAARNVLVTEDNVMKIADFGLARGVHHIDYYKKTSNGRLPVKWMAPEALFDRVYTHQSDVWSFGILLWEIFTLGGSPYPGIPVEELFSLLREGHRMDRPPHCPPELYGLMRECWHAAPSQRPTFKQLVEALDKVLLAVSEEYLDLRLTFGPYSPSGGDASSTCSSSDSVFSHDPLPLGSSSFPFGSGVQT

As to `CCn1c(-c2nonc2N)nc2ccncc21`, the inhibition in test [1] is 0.13%; in [2], 0.83%; in test [3], 1.98%; in test [4], 0.47%; in test [5], -1.46%; in test [6], -0.14%. The inhibition is 4.73% in [7]; 0.49% in test [8]; 0.64% in [9]; -8.14% in [10]; -0.3% in test [11]; 0.66% in [12]. In addition, the inhibition was 1.16% in test [13]; 0.15% in test [14]; -0.38% in test [15]; 3.16% in [16]; 1.23% in test [17]; -3.67% in test [18]. Further, the inhibition is -0.83% in test [19] and -0.29% in [20].

As to `CN1CCC(C(=O)Nc2n[nH]c3nnc(-c4ccccc4)cc23)CC1`, the inhibition was 5.92% in test [1]; 3.95% in [2]; 3.43% in test [3]; 5.69% in test [4]; 4.3% in test [5]; 5.82% in test [6]. For the same compound, the inhibition in [7] was 5.58%; in [8], 5.57%; in [9], 4.99%; in [10], -8.44%; in [11] it was -0.57%; in test [12], 5.18%. Besides, the inhibition was 4.46% in test [13]; 0.44% in test [14]; 2.94% in test [15]; 2.28% in test [16]; 1.88% in [17]; -4.39% in test [18]. Besides, the figures for the inhibition in test [19] and in test [20] were -0.97% and 2.36%, respectively.

On to `[O-][S+]1CCN(Cc2ccc(-c3ccc4ncnc(Nc5ccc(OCc6ccccc6)c(F)c5)c4c3)o2)CC1`, for which the inhibition in test [1] is 6.08%; in test [2], 1.91%; in test [3] it was 3.4%; in [4], 2.71%; in [5] it was -2.34%; in [6], 1.34%. The inhibition came to 3.9% in test [7]; 3.41% in [8]; 2.82% in test [9]; 0.38% in test [10]; 0.02% in test [11]; 0.4% in [12]. Besides, the inhibition is 9.74% in [13]; 1.64% in test [14]; -1.13% in test [15]; -0.1% in test [16]; 2.1% in test [17]; -4.8% in test [18]. In addition, the results for the inhibition in test [19] and in test [20] were -3.99% and 1.34%, respectively.

`CS(=O)(=O)CCNCc1nc(-c2ccc3ncnc(Nc4ccc(F)c(Cl)c4)c3c2)cs1`: the inhibition in test [1] was 4.88%; in test [2], 0.25%; in test [3] it was -0.06%; in test [4], -5.98%; in test [5], 1.65%; in test [6], 1.9%. Further, the inhibition is 5.07% in [7]; 2.17% in test [8]; 4.26% in test [9]; 2.32% in [10]; -0.36% in test [11]; 5.78% in [12]. Moreover, the inhibition is 10.6% in test [13]; 1.98% in [14]; -0.42% in test [15]; -0.6% in test [16]; 0.63% in test [17]; 2.29% in test [18]. Also, the inhibition was -3.18% in [19] and 0.5% in [20].

As to `CC(=O)Nc1cccc(C#Cc2cncnc2Nc2ccc(OCc3cccc(F)c3)c(Cl)c2)n1`, the inhibition in test [1] was 4.77%; in test [2] it was -0.62%; in test [3], -1.06%; in [4], -3.81%; in test [5] it was -5.8%; in test [6] it was -4.24%. Also, the inhibition in test [7] was 0.03%; in test [8] it was -1.4%; in test [9] it was -2.39%; in test [10], 0.06%; in [11] it was 0.7%; in test [12] it was 4.5%. Further, the inhibition in [13] is 3.79%; in test [14], -1.03%; in test [15], -0.69%; in test [16], -2.34%; in [17] it was -0.61%; in [18] it was 1.25%. For the same compound, the inhibition in test [19] worked out at 2.39%; in test [20], 0.18%.

`CCn1c(-c2nonc2N)nc2c(C#CC(C)(C)O)nc(CN3CCCC3)cc21`: the inhibition in test [1] was 0.06%; in [2], -1.26%; in test [3], -0.58%; in [4] it was -3.25%; in [5], -2.63%; in test [6], -0.04%. In addition, the inhibition in [7] is 0.42%; in test [8], -2.14%; in test [9], -0.76%; in test [10] it was -0.75%; in test [11], 1.16%; in test [12], -1.03%. Moreover, the inhibition in test [13] is 3.81%; in test [14], -1.48%; in test [15], 3.78%; in test [16], -1.67%; in [17], -0.42%; in test [18], -4.71%. Besides, the figures for the inhibition in test [19] and in test [20] were -0.89% and 0.06%, respectively.

For `COc1cc2ncn(-c3cc(OCc4ccccc4Cl)c(C(N)=O)s3)c2cc1OC`, the inhibition was 8.52% in test [1]; -0.24% in test [2]; 0.38% in [3]; 3.46% in test [4]; 8.43% in test [5]; 13.2% in test [7]. Further, the inhibition was 4.37% in [8]; 13.2% in [9]; -5.86% in test [10]; 2.76% in [11]; 3.61% in [12]; 19.1% in [13]. Moreover, the inhibition in test [14] is 0.69%; in test [15] it was 9.81%; in test [16], 0.85%; in test [17], 3.62%; in [18], -2.29%; in test [19], 2.41%. The inhibition in test [20] came to 1.87%.
